Screening data (PubChem)
HT1080 IDH1KD tx: kills HT-1080 cells with IDH1 knockdown | Potency, µM (doses to about 46.1 µM), inactives show top-dose activity, negative = toxicity, hits mostly cytotoxic | HT-1080 IDH1 knockdown viability, ATP luminescence, 48 h | AID 686971 | 360,000 tested, 2% active;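 note: 0% = DMSO wells and -100% = cell-free medium wells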
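Luminescent ATP read-out (CellTiter-Glo, 10 min at room temperature) after 48 h compound exposure at 37 °C gave viability of IDH1-knockdown HT-1080 cells. Activity was normalised to DMSO and cell-free wells, then fitted as concentration-response curves.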
SW480 rereplic: DNA re-replication induction in SW480 cells; SW480 DNA re-replication, Hoechst DNA content imaging, 48 h; Potency, µM (titrated, usually from 46.1 µM), without a hit: top-dose re-replication activation, actives largely listed as activators; 340,000 tested, 1.8% active; note: % of control where 0% means no effect; nearly all actives have a fitted effect of over 55% in size
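Image-based read-out: total Hoechst fluorescence of nuclei (405 nm excitation, 500-530 nm emission), with hits raising the fraction of high-intensity nuclei. SW480 colon cells incubated 48 hr with compounds at 37 C.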
MCF10A rereplic: inducers of DNA re-replication in MCF 10A breast cells | MCF 10A DNA re-replication, Hoechst nuclear intensity, 48 h | Potency, µM (titrated, usually from 46.1 µM), for inactives: at the top dose activity, positive = re-replication, actives largely listed as activators | 350,000 tested, 2.9% active; note: % of control where 0% means no effect; nearly all actives have a fitted effect of over 50% in size
KB-V1 MDR tox: KB-V1 MDR subline cytotoxicity. KB-V1 MDR cells viability, CellTiter-Glo, 72 h. Potency, µM (highest dose often 46.1 µM), most hits filed as cytotoxic. 400,000 tested, 3.4% active. AID 1347076; note: % is set by controls: 0 for no effect and ±100 for the full control effect; nearly all actives have a fitted effect of over 60% in size
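Following 72 h at 37 degrees C with compound, KB-V1 cell viability was read by CellTiter-Glo luminescence, medium being phenol-red-free DMEM plus 10% FBS; concentration-response parameters came from normalized, curve-fitted qHTS data.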
KB-3-1 cytotox: KB-3-1 parental cell cytotoxicity. KB-3-1 viability, CellTiter-Glo ATP luminescence, 72 h. Potency, µM (series often up to 46.1 µM), hits mostly cytotoxic. 400,000 tested, 1.4% active; note: % is set by controls: 0 for no effect and ±100 for the full control effect; nearly all actives have a fitted effect of over 60% in size
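KB-3-1 cells, DMEM (no phenol red) + 10% FBS; compound by pin transfer, 72 h, 37 °C. Readout: CellTiter-Glo luminescence after 10 min. Data normalized, curve-fitted.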
HT1080NT lethal: kills 2HG-producing HT-1080-NT fibrosarcoma cells; 360,000 tested, 1.6% active; HT-1080-NT fibrosarcoma viability, CellTiter-Glo ATP luminescence, 48 h; AID 686970; Potency, µM (series often up to 46.1 µM), without a hit: at the top dose activity, negative = less viability, hits mostly cytotoxic;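 note: NT is the 2HG producing partner of a matched IDH1 knockdown line; 0% = DMSO-treated cells and -100% = media-only wells without cells; nearly all actives have a fitted effect of over 55% in size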
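Toxicity toward the 2HG-producing NT line was scored as %Activity, normalised to DMSO and no-cell wells, from CellTiter-Glo luminescence after 48 hours' treatment.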
Numbers without * were called inactive; i = inactive; ? = inconclusive; nt = no result shown. In the library only some 8% were active in any assay of this set; here they are far more common. Calls come from the whole dose curve; as a rule, active = well fitted curve in the direction sought with a large enough effect; inconclusive = small, poorly fitted or top-dose-only effect, or another doubt; inactive = no such curve, though single readings can be large; an effect the other way counts as inactive or inconclusive. Potency is the fitted concentration of half-maximal effect.

SMILES	HT1080 IDH1KD tx	SW480 rereplic	MCF10A rereplic	KB-V1 MDR tox	KB-3-1 cytotox	HT1080NT lethal
CCOc1ccc(N2C(=O)CC(Sc3nnnn3-c3ccccc3)C2=O)cc1 (stereo not given)	14.6µM*	16.4µM*	?	i	i	-27.7%
c1ccc(CC2CCN(c3ncnc4sccc34)CC2)cc1	?	?	20.2%	i	i	11.6µM*
CCNc1oc(/C=C/c2ccc(OCC)cc2)nc1C#N	?	3.26µM*	2.59µM*	i	?	-15.1%
CN(C)CC(O)CN(c1ccccc1)c1ccccc1 (stereo not given)	-4.7%	-22.0%	-16.5%	i	i	-12.3%
CCOc1ccccc1NC1(c2ccccc2)C(=O)c2ccccc2C1=O	nt	nt	nt	i	i	nt
COc1cc(C(=O)ON=C2C=C(C)C(=O)C(C)=C2)cc(OC)c1OC	-9.1%	?	?	i	i	-6.3%
CCOC(=O)c1c(S(=O)(=O)N2CCC(C(=O)Nc3ccc(C)cc3C)CC2)c(C)n(C)c1C	nt	nt	nt	i	i	nt
Cc1c(C(=O)NCc2cccnc2)oc2ccccc12	-1.2%	-10.6%	3.3%	16.4µM*	i	8.4%
CC(=O)N1N=C2c3ccccc3CCC2C1c1cccs1 (stereo not given)	1.8%	-11.7%	-2.2%	i	i	-2.0%
CC1=NN(C(=O)c2csc(C)c2)C(O)(C(F)(F)F)C1 (stereo not given)	1.5%	2.7%	-0.3%	i	i	2.8%
CC(=O)Oc1ccc(-c2ccc(C(=O)Nc3cccc(S(=O)(=O)N4CCOCC4)c3)cc2)cc1	10.3µM*	-1.1%	-6.2%	?	?	?
Cn1nccc1C(=O)NC1CCCc2c1cnn2-c1ccc(C(C)(C)C)cc1 (stereo not given)	1.3µM*	?	18.4µM*	?	?	1.3µM*
NC(=O)c1ccc(NC(=O)C#Cc2ccccc2)cc1	16.4µM*	14.6µM*	?	i	23.1µM*	20.6µM*
Cc1cc(N=Nc2c(O)c3ccccc3[nH]c2=O)ccc1N=Nc1ccc(C(=O)N(C)C)cc1	-2.5%	-2.6%	14.5%	i	i	0.6%
Cc1cc(N2CCN(C)CC2)ccc1NC(=O)c1c2c(nc3ccccc13)CCN(Cc1ccccc1)C2	4.61µM*	?	23.6%	?	i	5.8µM*
CCCNC(=O)c1cc2nc(-c3ccc(Br)cc3)cc(C(F)(F)F)n2n1	nt	nt	nt	i	i	nt
COc1ccc(N2CCN(C(CNC(=O)C(=O)NCC3CCCO3)c3ccco3)CC2)cc1 (stereo not given)	-0.2%	-24.6%	-6.0%	4.11µM*	i	0.0%
Cc1c(Cl)cccc1NC(=S)NCCc1ccccn1	11.3%	-52.6%	?	?	i	19.4%
Cc1cccc(NC(=O)c2n[nH]c([N+](=O)[O-])c2Br)c1C	25.9µM*	2.2%	9.8%	?	?	?
C[C@H](NC(c1ccc(F)cc1)c1ccc2cccnc2c1O)c1ccccc1 (stereo not given in full)	nt	nt	nt	i	?	nt
CC1CCN(C(=O)c2cccc(NC(=O)c3nsc4ccccc34)c2)CC1	nt	nt	nt	i	i	nt
CCC1CCCCN1CCCNC(=O)c1ccc2nc(N3CCC(C)CC3)sc2c1 (stereo not given)	?	18.4µM*	20.2%	i	?	?
COc1cc(-c2cccc([C@H]3[C@@H]4C=CC[C@@H](C)[C@@H]4C(=O)N3Cc3ccccc3)c2)cc(OC)c1OC	?	3.1%	7.31µM*	i	i	?
COc1cc([C@@H]2Nc3c(F)cccc3[C@@H]3C=CC[C@@H]32)cc(Br)c1OC	nt	nt	nt	i	i	nt
COc1ccc(-n2cc(-c3ccccc3)[n+]3c2CCCCC3)cc1	?	?	22.9%	i	?	?
COc1ccc([C@H]2CC(=O)C=C(c3ccnc4ccc(Cl)cc34)C2)cc1	3.66µM*	?	?	i	?	18.4µM*
